Data published in PubChem BioAssay (NCATS).
Records with an inconclusive call do not appear. The source made the active and inactive calls. Unless noted, the call rests on the fitted dose curve; in most records, active means well fitted curve in the direction sought with a large enough effect; inconclusive means small, poorly fitted or top-dose-only effect, or another doubt; inactive means no such curve, though single readings can be large; an effect the other way counts as inactive or inconclusive.

Legend:
[1] = biological target: Glucocorticoid receptor (Homo sapiens) (UniProt P04150); assay: GR-GFP Redistribution (AID 450;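 active means compounds whose dose series gives a full or clear partial fitted curve of increased nuclear translocation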; further: potency means the concentration at half of the fitted maximal effect); settings: U2OS GR-GFP nuclear translocation, laser cytometry, 2 h
[2] = biological target: Glucocorticoid receptor (Homo sapiens) (UniProt P04150); assay: GR-EFC Redistribution (AID 451; calls by dose curve; further: potency means the concentration at half of the fitted maximal effect); settings: CHO-K1 GR-EFC translocation, beta-gal luminescence, 2 h
How it was run: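 CHO-K1 cells expressing nuclear EA and GR-ED fragments of b-gal; compounds titrated up to 46 uM final, 2 h at 37 C. GR nuclear translocation read as complemented b-gal luminescence after 1 h RT detection.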

[3] = qHTS Assay for Lipid Storage Modulators (AID 1519; calls by dose curve; on activity change, negative = inhibition: on the % scale 0 is the no-effect control and ±100 the full control effect); settings: Drosophila S3 cells, BODIPY lipid droplet/cell ratio, laser cytometry, cells loaded with oleic acid; for activity change, negative = inhibition: at 57.5 µM (top of the series)
How it was run: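 Cells seeded at 5,000 per well were treated with compounds over a concentration series and loaded with oleic acid (400 uM, as added). Lipid droplet fluorescence (488 nm excitation, 500-530 nm channel) was read by laser-scanning cytometry and normalized to 20 uM Triacsin C.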

[4] = biological target: Ubiquitin carboxyl-terminal hydrolase 1 (Homo sapiens) (UniProt O94782); assay: Inhibitors of USP1/UAF1: Pilot qHTS (AID 504865); settings: purified USP1/UAF1, Ub-rhodamine cleavage fluorescence; series mostly up to 114 µM;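 further: rhodamine fluorescence freed from ubiquitin-rhodamine substrate followed over time; top concentration of the series differs between compounds; on the % scale 0 is the no-effect control and ±100 the full control effect; nearly all actives have a fitted effect of over 35% in size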
How it was run: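 In 50mM HEPES pH 7.8 containing 0.5mM EDTA, 1mM TCEP, 0.1 mg/ml BSA and 0.01% Tween-20, 1nM USP1/UAF1 is exposed to compound for 15 min, then Ub-Rho (150nM final) is added and fluorescence is read over time.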

[5] = biological target: DNA dC->dU-editing enzyme APOBEC-3G (Homo sapiens) (UniProt Q9HC16); assay: qHTS for inhibitors of Vif-A3G interactions: Validation (AID 588379); settings: Vif-A3G protein interaction assay; series mostly up to 46.1 µM; further: 0% is about no effect
How it was run: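 HeLa cells stably expressing Vif and A3G-eYFP, 700 cells/well, incubated overnight at 37 deg C, then exposed to compound overnight at 37 deg C. Inhibition of Vif-mediated degradation read as increased yellow fluorescence (Ex 488/Em 500-530) by laser-scanning cytometry.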

[6] = tested on: Zika virus NS2B-NS3 protease; assay: Primary screen GU AMC qHTS for Zika virus inhibitors (AID 1347154); settings: Zika NS2B-NS3 unlinked protease, AMC fluorogenic substrate; series mostly up to 54.1 µM;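 further: 0% = no-inhibitor control and -100% = no-enzyme control; nearly all actives have a fitted effect of over 70% in size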
How it was run: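 Unlinked Zika NS2B hydrophilic domain–NS3 protease complex at 25 nM in 10 mM Tris-HCl pH 8.0, 0.01% Tween 20, with an AMC peptide substrate. Fluorescence change (340/450 nm) over 15 min at room temperature, normalized to controls, fitted to 4-parameter Hill.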

[7] = Primary qHTS for small molecule stabilizers of the endoplasmic reticulum resident proteome: Secreted ER Calcium Modulated Protein (SERCaMP) assay (AID 1508630); settings: SH-SY5Y GLuc-SERCaMP (Gaussia luciferase released on ER calcium loss) secretion, thapsigargin, luminescence; series mostly up to 38.4 µM; further: potency means the concentration at half of the fitted maximal effect; on activity change, negative = inhibition: on the % scale 0 is the no-effect control and ±100 the full control effect
How it was run: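 GLuc-SERCaMP-expressing SH-SY5Y cells, pretreated 16 h with compound, are challenged with thapsigargin to empty ER calcium stores; after 4 h, coelenterazine is added directly to the medium and luminescence is imaged.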

[8] = biological target: Mitogen-activated protein kinase 10 (Mus musculus) (UniProt Q61831); assay: JNK3 AlphaScreen Assay (AID 530; active means well fitted curve in either direction with a large enough effect, not every such curve was filed as active;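 further: kinase came from lysate of stimulated human HepG2 cells; signal reports phosphorylation of biotinylated GST-cJun 1-79 at Ser73 with 10 µM ATP; on the % scale 0 is the no-effect control and ±100 the full control effect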); settings: JNK3 lysate, c-Jun phosphorylation; series mostly up to 57.1 µM
How it was run: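 Pre-activated (IL-1β/TNFα) JNK3 in HepG2 lysates phosphorylates biotin-GST-cJun(1-79), 10 uM ATP; anti-phospho-cJun(Ser73) AlphaScreen read at room temperature, pH 7.6 Tris buffer. Compounds pre-incubated 15 min as titrations.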

[9] = biological target: 3',5'-cyclic-AMP phosphodiesterase 4B (Homo sapiens) (UniProt Q07343); assay: qHTS Assay for Inhibitors of PDE-IV (AID 607; active means well fitted activation curve with a large enough effect in the main read-out, with a control signal flat, not every such curve was filed as active; further: % of control where 0% means no effect); settings: HEK293 ACTOne CNG channel cells, membrane potential fluorescence; series mostly up to 22.9 µM
How it was run: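 HEK293 ACTOne cells with CNG channel (1000/well), endogenous PDE4; membrane potential dye, compounds up to 22.9 uM final. Fluorescence Ex 535/Em 590; RO 20-1724 (100 uM final) as reference.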

[10] = biological target: Cytochrome P450 3A4 (Homo sapiens) (UniProt P08684); assay: qHTS Assay for Inhibitors and Substrates of Cytochrome P450 3A4 (AID 884); settings: recombinant CYP3A4, Luciferin-PPXE luminescence; series mostly up to 57.1 µM; further: on the % scale 0 is the no-effect control and ±100 the full control effect; nearly all actives have a fitted effect of over 50% in size
How it was run: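 20 nM human CYP3A4 with 25 uM Luciferin-PPXE (at KM) in 200 mM KPO4, preincubated 10 min with compound; NADPH regeneration started a 60 min RT reaction. Luciferin detected by luminescence, normalized to 57 uM ketoconazole as full inhibition.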

[11] = biological target: Cytochrome P450 2C9 (Homo sapiens) (UniProt P11712); assay: qHTS Assay for Inhibitors and Substrates of Cytochrome P450 2C9 (AID 883); settings: recombinant CYP2C9, luciferin-H luminescence, 60 min; series mostly up to 57.1 µM; further: potency means the concentration at half of the fitted maximal effect; nearly all actives have a fitted effect of over 60% in size
How it was run: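 10nM CYP2C9 + 100uM Luciferin-H (=KM), 25mM KPO4; cpd 10 min 37C; NADPH regen, 60 min 37C; stop/detect with P450 Glo-Buffer 20 min; luminescence. Norm. to 57uM sulphaphenazole as full inhibition.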

[12] = biological target: Cytochrome P450 1A2 (Homo sapiens) (UniProt P05177); assay: p450-cyp1a2 (AID 410; calls by dose curve;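 further: -100% = full effect of reference inhibitor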); settings: recombinant CYP1A2, luciferin-ME demethylation, luminescence; series mostly up to 57 µM
How it was run: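 20nM CYP1A2 with 100uM Luciferin-ME (at Km) in 100mM KPO4; compound preincubated 10 min, NADPH regeneration added, 60 min at room temperature. Luciferin quantified by luminescence after detection reagent; normalized to 57 uM furafylline.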

[13] = measured here: cell count channel max response
[14] = measured here: lipid channel max response

Sequence of 3',5'-cyclic-AMP phosphodiesterase 4B (Homo sapiens) (Q07343 whole entry, looked up): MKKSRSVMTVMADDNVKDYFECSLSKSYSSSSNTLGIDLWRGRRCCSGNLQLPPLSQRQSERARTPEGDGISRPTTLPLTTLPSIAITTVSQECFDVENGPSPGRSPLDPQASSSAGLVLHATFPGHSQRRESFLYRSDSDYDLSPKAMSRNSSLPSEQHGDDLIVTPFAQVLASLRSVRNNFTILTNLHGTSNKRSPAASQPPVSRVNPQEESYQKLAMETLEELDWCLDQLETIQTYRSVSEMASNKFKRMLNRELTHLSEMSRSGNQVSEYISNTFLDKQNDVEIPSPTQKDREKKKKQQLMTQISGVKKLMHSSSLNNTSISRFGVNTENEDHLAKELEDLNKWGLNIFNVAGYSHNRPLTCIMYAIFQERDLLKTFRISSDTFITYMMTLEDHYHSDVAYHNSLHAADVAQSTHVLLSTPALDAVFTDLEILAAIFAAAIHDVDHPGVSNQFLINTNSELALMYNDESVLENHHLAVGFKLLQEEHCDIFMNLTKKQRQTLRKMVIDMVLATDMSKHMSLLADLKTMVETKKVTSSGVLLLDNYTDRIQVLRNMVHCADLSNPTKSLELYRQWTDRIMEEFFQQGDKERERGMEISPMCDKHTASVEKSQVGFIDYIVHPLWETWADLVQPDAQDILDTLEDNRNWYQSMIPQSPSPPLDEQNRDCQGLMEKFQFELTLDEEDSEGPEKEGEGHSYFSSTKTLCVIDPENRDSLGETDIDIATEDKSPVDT
Sequence of DNA dC->dU-editing enzyme APOBEC-3G (Homo sapiens) (Q9HC16 whole entry, looked up): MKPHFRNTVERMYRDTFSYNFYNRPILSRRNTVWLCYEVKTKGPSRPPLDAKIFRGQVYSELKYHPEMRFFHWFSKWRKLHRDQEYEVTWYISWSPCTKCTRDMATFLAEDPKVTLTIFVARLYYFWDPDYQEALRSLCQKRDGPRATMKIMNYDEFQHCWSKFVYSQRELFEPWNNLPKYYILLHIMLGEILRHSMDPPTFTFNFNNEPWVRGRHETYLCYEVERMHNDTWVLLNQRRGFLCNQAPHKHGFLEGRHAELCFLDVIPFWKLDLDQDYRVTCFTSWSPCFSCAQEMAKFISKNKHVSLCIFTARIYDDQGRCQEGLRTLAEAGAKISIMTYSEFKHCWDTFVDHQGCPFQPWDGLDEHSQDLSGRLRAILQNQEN
Sequence of Glucocorticoid receptor (Homo sapiens) (P04150 whole entry, looked up, the tested form may be a part): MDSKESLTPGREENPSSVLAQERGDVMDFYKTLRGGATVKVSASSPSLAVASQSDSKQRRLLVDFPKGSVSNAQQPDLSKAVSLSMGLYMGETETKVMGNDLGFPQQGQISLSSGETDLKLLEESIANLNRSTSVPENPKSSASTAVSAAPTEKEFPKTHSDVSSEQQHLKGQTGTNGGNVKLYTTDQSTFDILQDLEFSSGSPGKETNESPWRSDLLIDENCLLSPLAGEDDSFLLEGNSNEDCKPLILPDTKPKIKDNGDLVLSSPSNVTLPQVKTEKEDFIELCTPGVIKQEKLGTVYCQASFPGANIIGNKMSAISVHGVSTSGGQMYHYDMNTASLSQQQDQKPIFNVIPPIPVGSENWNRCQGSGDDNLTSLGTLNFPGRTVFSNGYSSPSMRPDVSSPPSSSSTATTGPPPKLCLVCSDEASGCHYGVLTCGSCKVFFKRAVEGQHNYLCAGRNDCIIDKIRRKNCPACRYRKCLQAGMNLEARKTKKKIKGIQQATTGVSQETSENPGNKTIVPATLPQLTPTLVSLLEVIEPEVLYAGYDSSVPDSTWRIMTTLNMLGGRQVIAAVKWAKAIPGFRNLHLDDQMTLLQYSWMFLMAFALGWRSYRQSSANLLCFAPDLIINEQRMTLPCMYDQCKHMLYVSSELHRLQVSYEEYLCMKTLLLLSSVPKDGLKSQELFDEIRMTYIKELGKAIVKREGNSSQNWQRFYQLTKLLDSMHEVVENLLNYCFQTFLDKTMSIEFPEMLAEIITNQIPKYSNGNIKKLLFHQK
Sequence of Ubiquitin carboxyl-terminal hydrolase 1 (Homo sapiens) (O94782 whole entry, looked up): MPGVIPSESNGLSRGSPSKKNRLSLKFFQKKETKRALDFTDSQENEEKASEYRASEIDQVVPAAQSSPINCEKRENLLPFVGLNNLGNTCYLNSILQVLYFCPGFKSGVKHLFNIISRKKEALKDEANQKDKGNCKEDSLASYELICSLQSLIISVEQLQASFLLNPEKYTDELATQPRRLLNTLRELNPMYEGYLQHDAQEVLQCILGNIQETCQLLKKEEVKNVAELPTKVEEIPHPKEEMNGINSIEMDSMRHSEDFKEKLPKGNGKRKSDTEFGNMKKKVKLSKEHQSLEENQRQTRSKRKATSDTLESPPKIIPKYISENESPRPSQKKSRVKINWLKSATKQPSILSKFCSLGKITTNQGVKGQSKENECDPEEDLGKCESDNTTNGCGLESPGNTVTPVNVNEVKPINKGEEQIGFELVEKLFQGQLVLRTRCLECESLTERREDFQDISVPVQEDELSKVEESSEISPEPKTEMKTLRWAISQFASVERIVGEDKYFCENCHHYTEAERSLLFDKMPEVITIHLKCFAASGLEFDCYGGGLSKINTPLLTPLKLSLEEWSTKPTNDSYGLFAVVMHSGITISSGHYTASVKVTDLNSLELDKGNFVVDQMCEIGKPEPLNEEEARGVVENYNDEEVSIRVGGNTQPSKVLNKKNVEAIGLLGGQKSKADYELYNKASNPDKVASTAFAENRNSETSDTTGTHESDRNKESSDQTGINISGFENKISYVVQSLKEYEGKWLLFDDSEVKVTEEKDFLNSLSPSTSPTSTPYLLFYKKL
Sequence of Cytochrome P450 1A2 (Homo sapiens) (P05177 whole entry, looked up): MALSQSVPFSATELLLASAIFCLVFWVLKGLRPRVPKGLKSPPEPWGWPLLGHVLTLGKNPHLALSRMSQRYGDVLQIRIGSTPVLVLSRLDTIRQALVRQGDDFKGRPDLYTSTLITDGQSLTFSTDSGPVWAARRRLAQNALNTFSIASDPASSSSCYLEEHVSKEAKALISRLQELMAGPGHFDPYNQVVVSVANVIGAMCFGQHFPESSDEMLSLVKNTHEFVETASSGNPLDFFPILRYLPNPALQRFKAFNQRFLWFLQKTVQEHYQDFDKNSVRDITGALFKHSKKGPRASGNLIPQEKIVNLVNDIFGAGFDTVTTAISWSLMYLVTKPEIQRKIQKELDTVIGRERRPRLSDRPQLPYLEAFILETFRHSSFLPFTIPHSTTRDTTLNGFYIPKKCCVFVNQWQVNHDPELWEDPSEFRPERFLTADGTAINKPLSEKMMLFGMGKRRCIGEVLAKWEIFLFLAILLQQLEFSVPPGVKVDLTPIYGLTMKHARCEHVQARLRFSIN
Sequence of Cytochrome P450 3A4 (Homo sapiens) (P08684 whole entry, looked up): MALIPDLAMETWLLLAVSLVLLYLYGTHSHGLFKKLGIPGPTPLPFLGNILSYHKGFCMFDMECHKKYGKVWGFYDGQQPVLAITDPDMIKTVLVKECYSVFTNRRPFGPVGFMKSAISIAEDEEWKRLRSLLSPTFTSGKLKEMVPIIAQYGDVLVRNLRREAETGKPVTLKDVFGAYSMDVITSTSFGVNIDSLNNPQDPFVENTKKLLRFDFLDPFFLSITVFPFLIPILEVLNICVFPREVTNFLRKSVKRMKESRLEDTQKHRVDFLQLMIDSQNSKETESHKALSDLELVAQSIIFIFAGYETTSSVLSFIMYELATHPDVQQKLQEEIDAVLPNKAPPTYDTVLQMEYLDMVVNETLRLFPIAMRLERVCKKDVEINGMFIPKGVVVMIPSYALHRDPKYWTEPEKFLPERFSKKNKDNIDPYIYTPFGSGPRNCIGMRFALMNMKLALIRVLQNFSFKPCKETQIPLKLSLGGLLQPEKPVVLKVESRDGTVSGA
Sequence of Cytochrome P450 2C9 (Homo sapiens) (P11712 whole entry, looked up): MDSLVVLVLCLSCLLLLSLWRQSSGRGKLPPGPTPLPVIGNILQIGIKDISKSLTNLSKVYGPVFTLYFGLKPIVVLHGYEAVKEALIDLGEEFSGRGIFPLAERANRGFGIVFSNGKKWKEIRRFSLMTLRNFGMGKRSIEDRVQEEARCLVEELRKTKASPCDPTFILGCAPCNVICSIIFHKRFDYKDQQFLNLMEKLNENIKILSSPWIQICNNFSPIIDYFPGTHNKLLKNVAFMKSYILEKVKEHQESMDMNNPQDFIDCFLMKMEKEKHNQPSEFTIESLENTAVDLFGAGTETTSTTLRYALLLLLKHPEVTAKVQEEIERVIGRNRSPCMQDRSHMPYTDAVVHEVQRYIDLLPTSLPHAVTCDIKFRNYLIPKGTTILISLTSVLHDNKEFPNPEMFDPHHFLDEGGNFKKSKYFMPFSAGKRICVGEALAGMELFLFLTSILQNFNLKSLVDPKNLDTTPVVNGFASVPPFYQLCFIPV

Nc1nc2c(nc(Br)n2[C@@H]2O[C@H]3COP(=O)(O)O[C@H]3[C@@H]2O)c(=O)[nH]1
inactive: Potency [1] > 46 µM | Potency [2] > 46 µM | activity change, negative = inhibition [3] -3.52% | Potency [4] | Potency [5] | Potency [6] | Potency [7]
-4.09%: max response [3, 13]
-7.98%: max response [3, 14]

CSc1nc(N)c2ncn([C@H]3O[C@H](COP(=O)(O)OP(=O)(O)O)[C@@H](O)[C@@H]3O)c2n1
inactive: Potency [1] > 46 µM | Potency [2] > 46 µM | Potency [8] | activity change, negative = inhibition [3] 8.63% | Potency [4] | Potency [5] | Potency [6] | Potency [7]
13.1%: max response [3, 13]
26.1%: max response [3, 14]

NC1(C(=O)O)CC(C(=O)O)C1 (stereo not given)
2.35%: max response [3, 13]
10.2%: max response [3, 14]
inactive: Potency [1] > 46 µM | Potency [2] > 46 µM | Potency [8] | Potency [9] | Potency [10] | activity change, negative = inhibition [3] 5.41% | Potency [4] | Potency [5] | Potency [6] | Potency [7]

CC[N+](C)(CC)CC(=O)Nc1c(C)cccc1C
-8.79%: max response [3, 14]
-9.49%: max response [3, 13]
inactive: Potency [1] > 46 µM | Potency [2] > 46 µM | Potency [8] | Potency [9] | activity change, negative = inhibition [3] 0.67% | Potency [4] | Potency [5] | Potency [6] | Potency [7]

NC1(C(=O)O)CCC1
-18.5%: max response [3, 13]
inactive: Potency [1] > 46 µM | Potency [2] > 46 µM | Potency [8] | activity change, negative = inhibition [3] 3.54% | Potency [4] | Potency [5] | Potency [6] | Potency [7]
-13.7%: max response [3, 14]

COc1ccccc1N1CCN(CCCCN2C(=O)CCC2=O)CC1
active: Potency [11] 3.98 µM
inactive: Potency [1] > 46 µM | Potency [2] > 46 µM | Potency [8] | Potency [9] | activity change, negative = inhibition [3] -4.36% | Potency [4] | Potency [5] | Potency [6] | Potency [7]
-4.4%: max response [3, 14]
-1.96%: max response [3, 13]

N[C@H](CCC(=O)NCC(=O)O)C(=O)O
inactive: Potency [12] | Potency [1] > 46 µM | Potency [8] | Potency [9] | activity change, negative = inhibition [3] -2.27% | Potency [4] | Potency [5] | Potency [6] | Potency [7]
3.09%: max response [3, 14]
4.97%: max response [3, 13]

C[C@](N)(COP(=O)(O)O)C(=O)O
active: Potency [7] 31.6 µM
21.4%: max response [3, 14]
16.3%: max response [3, 13]
inactive: Potency [1] > 46 µM | Potency [2] > 46 µM | Potency [8] | activity change, negative = inhibition [3] 4.7% | Potency [4] | Potency [5] | Potency [6]
